Records with an inconclusive call do not appear. The source made the active and inactive calls. The call rests on the fitted dose curve; in most records, active means well fitted activation curve with a large enough effect; inconclusive means small, poorly fitted or top-dose-only effect; inactive means no such curve, though single readings can be large or run the other way.
Biological target: Rap guanine nucleotide exchange factor 3 (Homo sapiens) (UniProt O95398)
Test: Confirmatory qHTS for agonist of cAMP-regulated guanine nucleotide exchange factor 3 (EPAC1) (AID 1645881);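 further: EPAC1 catalysed release of BODIPY-GDP from Rap1B seen as fluorescence loss; nearly all actives have a fitted effect of over 75% in size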
Settings: EPAC1 Rap1B BODIPY-GDP exchange fluorescence; series mostly up to 154 µM

Rap guanine nucleotide exchange factor 3 (Homo sapiens), sequence (O95398 whole entry, looked up): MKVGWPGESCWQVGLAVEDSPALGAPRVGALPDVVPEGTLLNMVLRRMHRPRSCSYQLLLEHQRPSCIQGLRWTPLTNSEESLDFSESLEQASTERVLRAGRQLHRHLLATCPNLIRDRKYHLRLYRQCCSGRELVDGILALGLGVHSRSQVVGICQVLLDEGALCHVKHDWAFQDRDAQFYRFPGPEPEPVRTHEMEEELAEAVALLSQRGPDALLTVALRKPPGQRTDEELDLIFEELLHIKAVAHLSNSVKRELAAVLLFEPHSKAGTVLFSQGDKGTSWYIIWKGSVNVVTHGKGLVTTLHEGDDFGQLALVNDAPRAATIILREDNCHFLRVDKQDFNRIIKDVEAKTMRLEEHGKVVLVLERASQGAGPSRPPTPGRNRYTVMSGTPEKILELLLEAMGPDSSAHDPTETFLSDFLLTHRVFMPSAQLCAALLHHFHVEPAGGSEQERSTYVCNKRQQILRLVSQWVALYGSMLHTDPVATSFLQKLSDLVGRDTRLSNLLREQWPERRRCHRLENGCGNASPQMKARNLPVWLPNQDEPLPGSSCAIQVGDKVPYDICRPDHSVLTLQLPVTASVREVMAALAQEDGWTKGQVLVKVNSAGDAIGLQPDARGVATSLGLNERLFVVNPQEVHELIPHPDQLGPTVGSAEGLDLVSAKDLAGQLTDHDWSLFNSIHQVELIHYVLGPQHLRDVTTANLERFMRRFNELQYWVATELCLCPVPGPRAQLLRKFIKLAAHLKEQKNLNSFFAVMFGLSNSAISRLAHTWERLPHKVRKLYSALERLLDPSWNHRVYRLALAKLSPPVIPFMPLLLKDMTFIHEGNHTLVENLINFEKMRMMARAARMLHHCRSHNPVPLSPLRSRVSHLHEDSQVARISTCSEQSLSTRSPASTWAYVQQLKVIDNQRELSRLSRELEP

Potency, inactive:
CCc1nc2c(OCc3ccc(C(=O)OC)cc3)cccn2c1N(C)C(=O)c1ccc(C)cc1, CC(C)C(CCNC(=O)CC(Cc1ccccc1)c1ccco1)c1ccco1 (stereo not given), CCCC(=O)OC1CC(C)N(C(=O)c2ccccc2)c2ccc(C)cc21 (stereo not given), COCCCn1c(=O)/c(=C\c2ccccc2OC(C)C)s/c1=C(/C#N)C(=O)Nc1ccc(C(=O)O)cc1, O=S(=O)(Nc1nc2ccc(Cl)cc2s1)c1cccs1, CCOc1ccc(N2C(=O)C3Sc4[nH]c(=O)sc4C(/C=C/c4ccccc4)C3C2=O)cc1 (stereo not given), N#CCC(=O)N/N=C/c1coc2ccccc2c1=O, Cc1ccc(C)c(OC(C)C(=O)Nc2ccc(S(=O)(=O)Nc3nccs3)cc2)c1 (stereo not given), CCc1nc2c(OCc3ccc(C(F)(F)F)cc3)cccn2c1N(C)C(=O)c1ccc(C)cc1, O=C(Nc1ccccc1C(=O)O)c1cccc(NC(=O)c2ccc(Br)o2)c1, CCOc1ccccc1Oc1ncnc2c1oc1ccccc12, COCCNc1nc2cc(-c3ccsc3)sc2c(=O)n1C, CCOC(=O)c1cc2c(ccn2C)n1CC(=O)N1CCN(c2cccc(C(F)(F)F)c2)CC1, Cc1ccc(C)c(Cn2c(CN(C)Cc3ccccc3)nc3c2c(=O)n(C)c(=O)n3C)c1, CN(C)c1ccc(-c2[nH][nH]c(=O)c2NC(=O)c2ccccn2)cc1, Cc1ccc(Nc2c(-c3ccccn3)nc3cccc(C)n23)cc1, CC(c1ccccc1)n1cc2c(c1-c1ccccc1Br)c(=O)n(C)c(=O)n2C (stereo not given), O=C(O)c1ccc(N2C(=O)CC(SC(=NCc3ccc4c(c3)OCO4)Nc3ccc(F)cc3)C2=O)cc1 (stereo not given), O=S(=O)(Nc1cc(Sc2ncn[nH]2)c(O)c2ccccc12)c1ccccc1, COC(=O)[C@]12CCCCC=C1N(CCC1=CCCCC1)C(=O)[C@H](CC(=O)NCc1cccc(C(F)(F)F)c1)C2, O=C(COc1ccccc1-c1ccccc1)NCc1ccco1, Cc1occc1-c1nnc(SCC(=O)c2cc3ccccc3oc2=O)o1, CCOC(=O)Cc1cc(=O)n2[nH]c(-c3ccccc3)c(-c3ccccc3)c2n1, O=C1Cc2ccccc2C(=O)N1CCc1ccccc1, CCn1c(=O)c(C(=O)Nc2ccccc2S(N)(=O)=O)c(O)c2ccccc21, Cc1cccc(Nc2nnc(SC/C(O)=C(\C#N)c3nc4ccccc4[nH]3)s2)c1, CC(C)Cc1ccc(CN2CCCC(NC(=O)c3cnc4ccccn4c3=O)C2)cc1 (stereo not given), COc1ccc(Oc2cn[nH]c2-c2ccc(OC)cc2O)cc1, O=C(CSc1ccc2ccccc2c1)Nc1ccc(S(=O)(=O)Nc2nccs2)cc1, O=C(Nc1cccc(Cl)c1)Nc1ccccc1NS(=O)(=O)c1cccs1, O=C(N/N=C/c1ccc(Sc2ccccn2)o1)c1cc2ccccc2cc1O, CCCC1=C(C(=O)OCC)C(c2ccco2)C(C#N)=C(N)O1 (stereo not given), CCOc1ccccc1NC(=O)C1CCN(c2nc(-c3ccc(OC)cc3)no2)CC1, CCn1c(SCC(=O)N/N=C/C=C/c2ccco2)nnc1-c1ccccc1, COC(=O)c1ccc2nc(-c3ccc(F)cc3)c(Cc3ccc(C)cc3)n2c1, CCOC(=O)C1=CN(Cc2cccc(F)c2)S(=O)(=O)NC1c1ccc(Br)cc1F (stereo not given), Cc1ccc(CNc2nc(NCc3ccccc3)nc3ccsc23)c(C)c1, O=C(Nc1cccc(F)c1)c1ccc(-c2cccnc2)c2ccoc12, CC1=C(C(=O)Nc2ccccc2)C(c2ccc[nH]2)n2ncnc2N1 (stereo not given), Cc1ccc(O)c(-c2n[nH]c3c2C(c2ccccc2F)N(Cc2ccco2)C3=O)c1 (stereo not given)

From PubChem BioAssay (NCATS)
